From PubChem BioAssay (NCI) come the findings set out here.

This is part of a sample that, as a whole, favours compounds with a hit. Of some 83,000 tested, about 20% had one in any assay.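 The test compound was applied at a single concentration to cells in 96-well plates for 48 hours, and percent growth was recorded.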 Unmarked numbers belong to inactive results. The source made the active and inactive calls. How the source made its calls: active means growth percent below 10; inactive means the rest.

Common to all, as to assay: NCI-60 one-dose screen, 48 h (100 = growth as untreated, 0 = no growth, -100 = all killed)
Common to all, as to conditions: 10 µM unless noted

In assay [1] the test system is HCT-15 colon.
In assay [2] the test system is HT29 colon.
The test system of assay [3] is SNB-19 CNS.
Assay [4] has as its system U251 CNS.
The test system of assay [5] is PC-3 prostate.
Assay [6] deals with SK-MEL-5 melanoma.
Assay [7] concerns UACC-62 melanoma.
For assay [8], the system named is LOX IMVI melanoma.
Assay [9] deals with SK-MEL-28 melanoma.
Assay [10] deals with SK-MEL-2 melanoma.
Assay [11] concerns EKVX NSCLC.
Assay [12] deals with SN12C renal.
In assay [13] the test system is UO-31 renal.
The test system of assay [14] is TK-10 renal.
In assay [15] the test system is ACHN renal.
The subject of assay [16] is CAKI-1 renal.
The subject of assay [17] is A498 renal.
The subject of assay [18] is CCRF-CEM leukemia.
Assay [19] relates to MOLT-4 leukemia.

With `CCCCCCCCCCCCCCCCCCNC(=O)[C@H]1CSC(c2ccc(F)c(OC)c2)N1` (some centres not stated), the growth in assay [1] was 6.47% (active); in [2], -84.5% (active); in [3], -40.2% (active); in [4], -96.6% (active); in [5], 34.1%; in assay [6], -94.8% (active). In addition, the growth is -97.2% (active) in assay [7]; 14.1% in [8]; -93.3% (active) in [9]; -94.1% (active) in assay [10]; -57.5% (active) in assay [11]; -79.2% (active) in assay [12]. Besides, the growth in assay [13] was 45.5%; in assay [14] it was 6.86% (active); in [15], 30.3%; in assay [16], -76.8% (active); in assay [17], 6.25% (active); in assay [18] it was -36.8% (active). Moreover, the growth in assay [19] is -14.9% (active).
On to `CN1CCN(Cc2ccc(NC(=O)c3cncc(C#Cc4cnc(N)c5cccnc45)c3)cc2C(F)(F)F)CC1`, for which the growth was 22.9% in [1]; 7.8% (active) in assay [2]; 39.8% in assay [3]; 33.9% in assay [4]; 29.3% in [5]; -23.6% (active) in assay [6]. In addition, the growth in assay [7] was -47.6% (active); in assay [8], -76.6% (active); in assay [9], -2.55% (active); in [10], -27.1% (active); in assay [11], 14.1%; in assay [12], 11.6%. Further, the growth in assay [14] was 50.1%; in assay [15], 6.51% (active); in assay [16], 1.93% (active); in assay [17], -27.5% (active); in assay [18], 16.9%; in assay [19], 18.1%.
`Cc1ccc2cnc(N)c(C#Cc3cncc(C(=O)Nc4ccc(CN5CCN(C)CC5)c(C(F)(F)F)c4)c3)c2c1`: the growth in assay [1] is -91.9% (active); in [2] it was -69.9% (active); in [3], -99.1% (active); in [4], -89.5% (active); in [5] it was -71% (active); in [6], -95.6% (active). Moreover, the growth was -85.5% (active) in assay [7]; -92.4% (active) in assay [8]; -90.8% (active) in assay [9]; -62.1% (active) in [10]; -97.5% (active) in assay [12]; -93.3% (active) in [13]. Moreover, the growth in [14] was -94.4% (active); in assay [15] it was -99.6% (active); in assay [16] it was -95.1% (active); in [17], -94.2% (active); in assay [18], -45% (active); in [19], -54.8% (active).
`Cc1nc2sc(C(=O)Nc3cccc4c3OCCO4)c(N)c2cc1C(C)O` (configuration not stated): the growth was 21.4% in assay [1]; 3.68% (active) in assay [2]; 34.3% in assay [3]; 28.7% in assay [4]; 32.6% in [5]; 29.7% in [6]. The growth is 22% in assay [7]; 33% in assay [8]; 66.6% in [9]; 17.1% in assay [10]; 35.1% in [11]; 40.4% in assay [12]. In addition, the growth was 55.7% in assay [14]; 44.8% in [15]; 40.9% in [16]; -4.54% (active) in assay [17]; 19.3% in assay [18]; 28.2% in assay [19].
As to `O=C1/C(=C/c2ccccc2)CN(CCC(=O)N2C/C(=C\c3ccccc3)C(=O)/C(=C/c3ccccc3)C2)C/C1=C\c1ccccc1`, the growth was 18.8% in [1]; -13.5% (active) in assay [2]; 52.9% in assay [3]; 8.91% (active) in [4]; 51.3% in assay [5]; 60.5% in assay [6]. In addition, the growth in [7] was 70.2%; in assay [8], -51.4% (active); in assay [9], 91.9%; in assay [10] it was 92.1%; in assay [11], 63.6%; in assay [12] it was 68.3%. Also, the growth is 47.7% in assay [13]; 98.5% in assay [14]; 62.1% in [15]; 61.7% in assay [16]; 60.8% in [17]; 9.77% (active) in [18]. Further, the growth in assay [19] is 29.5%.
In the case of `COc1ccc(-n2cc(-c3ccccc3)c3c(SCC(=O)N/N=C/c4ccc([N+](=O)[O-])cc4)ncnc32)cc1`, the growth in [1] is 108%; in [2] it was 114%; in assay [3], 99.7%; in assay [4], 104%; in [5], 96.4%; in [6], 100%. In addition, the growth in assay [7] is 97.5%; in assay [8] it was 94.2%; in assay [9], 110%; in assay [10], 98.1%; in assay [12], 102%; in [13] it was 79.4%. In addition, the growth in assay [14] was 108%; in assay [15], 105%; in assay [16] it was 89.7%; in [17], 108%; in [18], 104%; in [19], 108%.
On to `O=[N+]([O-])c1cccc(-c2nc3sccn3c2-c2ccnc(NCCCNS(=O)(=O)c3cccc(F)c3)n2)c1`, for which the growth was 2.21% (active) in [1]; 21.3% in [2]; 41.2% in [3]; 39.8% in assay [4]; -14% (active) in [5]; -71.2% (active) in [6]. Further, the growth was -37.8% (active) in assay [7]; -17.6% (active) in [8]; -4.71% (active) in [9]; -29.2% (active) in assay [10]; 19.1% in [11]; 18.7% in assay [12]. Besides, the growth in assay [13] was -11.6% (active); in assay [14] it was 52.9%; in assay [15], 6.36% (active); in assay [16] it was 10%; in [17], 33.7%; in [18], 3.04% (active). Also, in assay [19], the growth was -34.4% (active).
For the compound `COc1cc2c(c(OC)c1OC)-c1ccc(N=NC(N)=S)c(=O)cc1[C@@H](NC(C)=O)CC2`, the growth in assay [1] is 76.4%; in [2] it was -2.5% (active); in assay [3] it was 27.9%; in [4], 9.3% (active); in assay [5], 57.3%; in [6] it was -33.2% (active). Besides, the growth was 17.2% in [7]; 13.5% in assay [8]; 53.6% in assay [9]; -10.1% (active) in assay [10]; 37% in [12]; 60.9% in [13]. Also, the growth was 19% in assay [14]; 65.8% in assay [15]; 64.4% in assay [16]; -10.9% (active) in [17]; 15% in assay [18]; 20% in assay [19].
